SMILES strings stand for the structures. Records with an inconclusive call do not appear. A number with no mark means an inactive call. Active and inactive are the calls of the source. Calls come from the whole dose curve.
% is set by controls: 0 for no effect and ±100 for the full control effect; potency is the fitted concentration of half-maximal effect.

The assay is described as follows: cAMP Responsive Elements (CRE) small molecule agonists, cell-based qHTS assay (AID 1963590). As to conditions: CRE-bla HEK293T, beta-lactamase FRET ratio, 3 h; series mostly up to 92.4 µM; activation: at the top concentration. In a few lines:
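Agonist mode qHTS in CRE-bla HEK 293T cells: compounds dosed from DMSO for 3 h at 37 C/5% CO2, followed by LiveBLAzer B/G FRET substrate for 2 h at room temperature.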
For orientation: Quantitative high-throughput screening tests each substance at several concentrations.
In the case of `Clc1cc(Cl)c(-c2cc(Cl)c(Cl)cc2Cl)cc1Cl`, the “activation” value was -1.2% [at 42.5 µM].
With `CC1=C2C[C@H]3[C@@H](CC=C4C[C@@H](O)CC[C@@]43C)[C@@H]2CC[C@]12O[C@@H]1C[C@H](C)CN[C@H]1[C@H]2C`, the “activation” value is 0.669% [at 42.5 µM].
On the same count and under the same terms, the figure for `ClC1=C(Cl)[C@]2(Cl)[C@H]3[C@H]([C@@H]4C=C[C@H]3C4)[C@@]1(Cl)C2(Cl)Cl` is 0.272%; for `O=C(Cl)c1ccc(Cl)cc1` it is -0.672%.
Same read-out and setting: the same measure for `Nc1ccc([N+](=O)[O-])cc1Cl`: 0.282%; for `COC(=O)C(c1ccccc1)C1CCCCN1` (stereo not given): -2.2%.
Still for that read-out and setting: the same measure for `CC(=O)[O-].CC(=O)[O-].O.O.[Cd+2]`: 7.44%; for `CN1C(=O)[C@@H](NC(=O)c2cc3ccccc3[nH]2)N=C(c2ccccc2)c2ccccc21`: 2.88% [at 42.5 µM]; for `CCO[C@H]1O[C@@H]2OC3(C)CC[C@H]4[C@H](C)CC[C@@H]([C@H]1C)[C@@]24OO3`: -0.907% [at 42.5 µM].
As for `O=NN(CCO)CCO`, the “activation” value was -1.32%.
On to `[O-][Br+2]([O-])O`, for which the “activation” value is -0.801% [at 42.5 µM].
With `C[C@@H]1C[C@@H]([C@H](O)CC2CC(=O)NC(=O)C2)C(=O)[C@@H](C)C1`, the Potency result is “inactive”.
On to `OC(Cc1ccccc1Cl)(Cn1[nH]cnc1=S)C1(Cl)CC1` (stereo not given), for which the “activation” value is 0.432%.
`N#CC(C#N)=C(C#N)C#N`: the “activation” value was -2.35%.
Take `COCC(C)N(C(=O)CCl)c1c(C)csc1C` (stereo not given): the “activation” value is -2.37%.
`N[C@@H](Cc1ccc(Oc2cc(I)c(O)c(I)c2)c(I)c1)C(=O)O`: the “activation” value was -0.28% [at 42.5 µM].
For the molecule `CC(Cc1ccccc1)NCCn1cnc2c1c(=O)n(C)c(=O)n2C` (stereo not given), the “activation” value is 0.549%.
In the case of `CC1(C)C(C(=O)OC(C#N)c2cccc(Oc3ccccc3)c2)C1(C)C` (stereo not given), the Potency entry was “inactive”.
Turning to `CCCN(CC1CC1)c1c([N+](=O)[O-])cc(C(F)(F)F)cc1[N+](=O)[O-]`, the “activation” value was -4.41%.
`COc1ccc(Cc2nccc3cc(OC)c(OC)cc23)cc1OC`: the Potency was 11.9 µM (active).

Source of the values: PubChem BioAssay (Tox21).
